# Measurements reported in PubChem BioAssay AID2314 (National Center for Advancing Translational Sciences (NCATS), 2010).
# In all, about 300,000 compounds went through this assay and about 37,000 (12%) were called active. No stated cut-off is given here; in the data, active means max response mostly above about 13% (no sharp cut-off); inactive means mostly below about 14%. The full list was thinned out, with actives kept by preference.
# Experiment: Cycloheximide Counterscreen for Small Molecule Inhibitors of Shiga Toxin; further: read at 38.3 µM for the half of the compounds with a filed dose; 0% is about no effect
# Details: cell reporter, cycloheximide protein synthesis inhibition counterscreen; stronger effect = higher value
row,SMILES,max response
1,S=C(NCCc1ccccc1)NCC1CCCO1 (configuration not stated),29.4% (active)
2,Cn1c(SCc2nc3ccccc3s2)nnc1-c1ccc2c(c1)OCO2,39.5% (active)
3,O=C(CSc1nnc(-c2c[nH]c3ccccc23)o1)c1ccccc1,8.16% (inactive)
4,O=C(COc1ccc(-c2ccccc2)cc1)NN=C1CCCC1,-1.28% (inactive)
5,Oc1[nH]c2ccc(Br)cc2c1N=Nc1nn[nH]n1,1.76% (inactive)
6,COc1cc(/C=C/C(=O)O)cc(S(=O)(=O)Nc2ccccc2SC)c1OC,-2.09% (inactive)
7,Cc1cc(/C=C2/C(=N)N3C(=NC2=O)SN=C3S(C)(=O)=O)c(C)n1-c1ccccc1,28.8% (active)
8,Cc1cccc(C(=O)OCC(=O)Nc2ccc(F)cc2)c1,10% (active)
9,O=C(CS(=O)(=O)Cc1ccccc1)NCC1CCCO1 (configuration not stated),-0.705% (inactive)
10,O=C(NC(Cc1ccccc1)C(=O)O)/C(=C\c1ccccc1)NC(=O)c1ccco1 (configuration not stated),-3.05% (inactive)
11,COCCCn1c(-c2cccs2)nc2nc3ccccc3nc21,8.97% (inactive)
12,Cc1cccc(C)c1NC(=O)CN1C(=O)C(C)Oc2ccccc21 (configuration not stated),1.84% (inactive)
13,Cc1ccc(OCC(=O)c2cc(C)n(Cc3ccco3)c2C)c([N+](=O)[O-])n1,43.4% (active)
14,N=C(N)SCc1cccc2ccccc12,-4.81% (inactive)
15,Cc1nc2nc(CSc3nc4ccccc4s3)cc(=O)n2[nH]1,-7.38% (inactive)
16,O=C(O)C1CCCCC1C(=O)N1CCN(S(=O)(=O)c2ccc(F)cc2)CC1 (configuration not stated),-2.39% (inactive)
17,O=C(N/N=C/c1ccc2c(c1)OCO2)c1ccc(Cn2cc([N+](=O)[O-])cn2)o1,12.3% (inactive)
18,CC#CC[N+](C)(C)CCCCCC,0.922% (inactive)
19,COC(=O)c1cn(CC(=O)NCc2cccs2)c2ccccc12,68.2% (active)
20,O=S(=O)(c1cccc(S(=O)(=O)N2CCC(n3nnc4ccccc43)CC2)c1)N1CCCCC1,-11.1% (inactive)
21,Cc1cc(=O)oc2cc(NC(=O)C3CC(=O)N(Cc4ccccc4)C3)ccc12 (configuration not stated),5.63% (inactive)
22,C=CCNC(=S)N/N=C/c1ccc(OCc2ccccc2)cc1,-1.7% (inactive)
23,COc1ccccc1CSc1nc2ccccc2[nH]1,41% (active)
24,COc1ccc(N2CCN(S(=O)(=O)c3ccc4c(c3)N(C(C)=O)CCO4)CC2)cc1,2.5% (inactive)

row,SMILES,max response
1,CCOc1ccccc1C1CC(c2cccc(NS(C)(=O)=O)c2)=NN1C(=O)c1ccccc1 (configuration not stated),-1.46% (inactive)
2,Cc1cccc(NC(=O)Nc2nnc(-c3ccccc3)o2)c1,2.04% (inactive)
3,Cc1ccc(OCCCCN2CCCCC2)c(Br)c1,10.9% (inactive)
4,Cc1cc(OCC(=O)N2CCN(c3ncccn3)CC2)ccc1Cl,-2.98% (inactive)
5,CCOC(=O)N1CCN(S(=O)(=O)N2CCCC(C(=O)NCCCN3CCC(C)CC3)C2)CC1 (configuration not stated),1.6% (inactive)
6,CN1C(=O)C(CC(=O)Nc2ccccc2)S/C1=N/c1nccs1 (configuration not stated),-0.83% (inactive)
7,Cc1cc(OCc2cc(C(=O)NCc3cc(C(C)C)no3)no2)cc(C)c1Cl,72.4% (active)
8,Cc1ccc(Cl)cc1NC(=O)CN1CCN(S(=O)(=O)N2CCOCC2)CC1,-6.26% (inactive)
9,COc1ccccc1NC(=O)Nc1nnc(Cc2ccc(F)cc2)s1,-1.91% (inactive)
10,O=C(Nc1ccc(Cl)cc1)c1cccc(OC(=S)N2CCOCC2)c1,21.3% (inactive)
11,CCN(CC)c1ccc(C(=O)N/N=C(\C)c2cccc(OC)c2)cc1,-2.4% (inactive)
12,Cc1cc(C)c2c(=O)[nH]c(SCC(=O)Nc3ccc(Br)cc3)nc2n1,-1.25% (inactive)
13,CCc1cc2c(NC(Cc3ccccc3)C(=O)O)ncnc2s1 (configuration not stated),1.45% (inactive)
14,O=C1CCCN2N=C(SCC(=O)Nc3ccc(Br)cc3)SC2=N1,7.4% (inactive)
15,CCc1ccc(-c2cc(C)no2)cc1S(=O)(=O)NCCc1ccc(S(N)(=O)=O)cc1,-3.78% (inactive)
16,COc1cccc(C(=O)NC(=O)Nc2nc(C)cc(C(F)(F)F)n2)c1,-1.67% (inactive)
17,COc1ccc(C2Nc3ccccc3C(=O)N2c2ccc(F)cc2)cc1Cn1nnc2ccccc21 (configuration not stated),2.31% (inactive)
18,Cc1nn(C)cc1C(=O)Nc1ccccc1Br,9.35% (inactive)
19,COc1ccc(N2CCN(C(=O)c3cccs3)CC2)cc1,20.7% (active)
20,CSc1ccc(NC(=O)/C=C/C(=O)O)cc1,6.1% (inactive)
21,COc1ccc(S(=O)(=O)n2cnc3ccccc32)c(C)c1,8.08% (inactive)
22,CC(C)CNS(=O)(=O)c1ccc(CCC(=O)NCc2ccc(Cl)cc2)cc1,-1.7% (inactive)
23,CCOc1ccccc1NC(=S)N1CCN(c2cccc(C)c2C)CC1,-1.77% (inactive)
